# Hits are enriched below; roughly 0.92% of the tested compounds scored in any of these assays.
# LAP4 TOR yeast: modulators of TOR pathway LAP4-GFP in S. cerevisiae. S. cerevisiae LAP4-GFP multiplex, flow cytometry GFP, 3 h; median GFP as percent of DMSO wells. GFP response vs DMSO, % at 10 µM. 320,000 compounds, 0.34% hits;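 active = GFP response vs DMSO above a set limit, about the screen mean plus 3 SD, cut at about 150% in these data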
# MEP2-GFP yeast: modulators of TOR pathway MEP2-GFP in S. cerevisiae. 330,000 compounds, 0.51% hits. AID 2016. GFP response vs DMSO, % at 10 µM. S. cerevisiae MEP2-GFP strain, flow cytometry GFP, 3 h; 100% = DMSO control level;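 active = GFP response versus DMSO above a set limit, roughly screen mean plus 3 SD, cut at about 180% in these data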;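 also: median GFP fluorescence of the barcode-gated MEP2-GFP cells per well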
# CIT2-GFP yeast: alters CIT2-GFP fluorescence in TOR pathway yeast screen; 320,000 compounds, 0.065% hits; GFP response vs DMSO, % at 10 µM; S. cerevisiae CIT2-GFP strain, flow cytometry, 3 h; 100 means same as DMSO wells;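 active = GFP response relative to DMSO above a set limit, near the screen mean plus 3 SD, cut at about 150% in these data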;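 also: ratio of well median GFP fluorescence to mean of DMSO wells on the plate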
# RPL19A TOR yeast: alters RPL19A-GFP fluorescence in TOR pathway yeast screen. S. cerevisiae RPL19A-GFP strain, flow cytometry, 3 h; active compounds read low. percent response vs DMSO, % at 10 µM. 330,000 compounds, 0.3% hits. AID 2025;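 active = percent response vs DMSO below 50%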;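 also: median channel GFP fluorescence of the barcoded RPL19A-GFP strain; lower means less RPL19A-GFP as with rapamycin TOR inhibition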
# AGP1-GFP MLPCN: yeast TOR pathway AGP1-GFP modulation. GFP response vs DMSO, % at 10 µM. 320,000 compounds, 0.02% hits. S. cerevisiae AGP1-GFP multiplex flow cytometry, 3 h; GFP as percent of DMSO wells. AID 2066;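 active = GFP response relative to DMSO above a set limit, near screen average plus 3 SD, cut at about 150% in these data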;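 also: median GFP channel fluorescence of the gated AGP1 strain per well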
# LAP4 cherry2: reconfirmed LAP4-GFP TOR pathway modulator in yeast. shares compounds with LAP4 TOR yeast. S. cerevisiae LAP4-GFP strain, flow cytometry GFP, 3 h. GFP response vs DMSO, % at 10 µM. 590 compounds, 20% hits. AID 2621;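 active = GFP signal as percent of the solvent control above about 150%, meaning raised reporter expression, limit read from the data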
# MEP2 cherry2: reconfirmed MEP2-GFP TOR pathway modulator in yeast. 590 compounds, 10% hits. S. cerevisiae MEP2-GFP strain, flow cytometry GFP, 3 h. GFP response vs DMSO, % at 10 µM. shares compounds with LAP4 TOR yeast;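 active = GFP signal above 150% of the solvent control wells, that is a rise of more than half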;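 also: median channel GFP fluorescence of all gated yeast cells per well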
# RPL19A-GFP pick2: yeast RPL19A-GFP TOR reporter modulation, second cherry pick. 590 compounds, 3% hits. S. cerevisiae RPL19A-GFP strain, flow cytometry GFP, 3 h; active compounds read low; 100% means same as DMSO wells. shares compounds with LAP4 TOR yeast. GFP response vs DMSO, % at 10 µM;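 active = under 65% GFP response relative to DMSO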;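 also: median GFP channel fluorescence per well over the all cells gate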
# CIT2-GFP pick2: yeast CIT2-GFP TOR reporter modulation, second cherry pick; shares compounds with LAP4 TOR yeast; S. cerevisiae CIT2-GFP strain, flow cytometry GFP, 3 h; DMSO control wells read 100%; GFP response vs DMSO, % at 10 µM; 590 compounds, 8% hits;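 active = GFP response vs DMSO above about 150%, limit read from the data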;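 also: median green fluorescence per well over all gated yeast cells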
# AGP1 GFP CP2: yeast AGP1-GFP TOR reporter modulation, second cherry pick; shares compounds with LAP4 TOR yeast; S. cerevisiae AGP1-GFP strain, flow cytometry GFP, 3 h; percent response vs DMSO, % at 10 µM; 590 tested, under 10 active; AID 2643;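 active = over 150 percent of DMSO response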;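 also: median GFP channel fluorescence over all cells without mother daughter split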
# s288c autofluor: yeast s288c autofluorescence artifact, counter-screen; AID 2757; 610 tested, under 10 active; shares compounds with LAP4 TOR yeast; S. cerevisiae s288c, 520 nm autofluorescence, flow cytometry, 3 h; active compounds read high; zero means same as solvent-only cells; fluorescence change (kMESF span) at 33 µM;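 active = fluorescence span over the dose series, or activity score, above about 33, limit read from the data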
# Hits are given with their value; i = inactive; nt = no result shown; + = active, no number; [ ] = dose if it differs, or a comment.
SMILES,LAP4 TOR yeast,MEP2-GFP yeast,CIT2-GFP yeast,RPL19A TOR yeast,AGP1-GFP MLPCN,LAP4 cherry2,MEP2 cherry2,RPL19A-GFP pick2,CIT2-GFP pick2,AGP1 GFP CP2,others
Nc1nc(N)c2nc(CNc3ccc(C(=O)NC(CCC(=O)O)C(=O)O)cc3)cnc2n1 (stereo unspecified),299.1,i,i,i,i,326.6,218.3,i,157.1,i,s288c autofluor=i
COc1cccc(N2CCN(c3ccc4nnc(CCC(=O)Nc5ccc(C)cn5)n4n3)CC2)c1,i,i,i,i,i,i,i,i,i,i,
Cc1ccc(Cl)c(OC(=O)Cn2cnc3c2c(=O)n(C)c(=O)n3C)c1,i,i,i,i,i,nt,nt,nt,nt,nt,
C#CCOCCOCCOCCNc1nc(N2CCN(C(=O)CCCCCCCCCCNC(=O)[C@H](CCCCN)n3cc(CCO)nn3)CC2)nc(N2CCN(C(=O)CCCCCCCCCCNC(=O)[C@H](CCCN=C(N)N)n3cc(C[C@@H](C)CC)nn3)CC2)n1,200.7,i,i,i,i,i,174.7,i,i,i,s288c autofluor=i
Cn1ncc2c(O/N=C(\N)c3ccc(C(C)(C)C)cc3)ncnc21,187.6,i,i,i,i,nt,nt,nt,nt,nt,s288c autofluor=i
COc1cccc(C(=O)OCC(=O)Nc2cc(C)c(C)cc2[N+](=O)[O-])c1,i,i,i,i,i,nt,nt,nt,nt,nt,
CCOc1c(Br)cc(/C=C(\C#N)C(=O)NC2CC2)cc1OC,153.7[may fluoresce green],i,i,i,i,i,i,i,i,i,
O=C(CCS(=O)(=O)c1ccc2c(c1)NC(=O)CS2)NCCc1ccccc1,158.8,i,i,i,i,i,i,i,i,i,
CCOc1ccc(C2NC(=O)CCC2[N+](=O)[O-])cc1 (stereo unspecified),i,i,i,i,i,nt,nt,nt,nt,nt,
Cc1cc2c(C)nc3ccccc3c2o1,i,i,i,i,i,i,i,i,i,i,
CCN(CC)S(=O)(=O)c1ccc(N2CCN(CCOc3ccc(OC)cc3)CC2)nc1,i,i,i,i,i,nt,nt,nt,nt,nt,
Cc1cccc(NC(=O)CN2CCc3cc4c(cc3C2C)OCCCO4)c1 (stereo unspecified),i,i,i,i,i,nt,nt,nt,nt,nt,
Cc1ccc(S(=O)(=O)CCN2CCC(n3cccc3)CC2)cc1,i,i,i,i,i,nt,nt,nt,nt,nt,
CN(C)c1oc(/C=C/c2cccs2)nc1S(=O)(=O)c1ccccc1,i,i,i,i,i,i,i,i,i,i,
O=C1N(c2ccccc2C(F)(F)F)O[C@@]1(c1ccccc1)C1CCCC1,i,i,i,i,i,i,i,i,i,i,s288c autofluor=i
O=C(NCCN1CCOCC1)c1c[nH]c2ccc(S(=O)(=O)N3CCOCC3)cc2c1=O,i,i,i,i,i,nt,nt,nt,nt,nt,
CSc1ncccc1C(=O)Nc1nc2ccc(Oc3ccccc3)cc2s1,i,i,i,i,i,nt,nt,nt,nt,nt,
Cc1ccc(C(NC(=O)C(C)C)c2cc([N+](=O)[O-])c3cccnc3c2O)cc1 (stereo unspecified),i,i,i,i,i,nt,nt,nt,nt,nt,
O=S(=O)(/N=C(\c1ccccc1)N1CCOCC1)c1ccc(Cl)cc1,i,i,i,i,i,nt,nt,nt,nt,nt,
CCc1ccc(C(C(=O)NC2CCCC2)N(Cc2cccnc2)C(=O)c2csnn2)cc1 (stereo unspecified),i,i,i,i,i,nt,nt,nt,nt,nt,
CC(C)Cn1c(N)c(C(=O)COC(=O)c2c(O)c(Cl)cc(Cl)c2Cl)c(=O)n(C)c1=O,+,+,+,i,320.4,i,i,i,i,i,
